The source of these data is ChEMBL document CHEMBL1961873, “Compounds: GSK PKIS; Assays: Nanosyn kinase panel” (2012).

The target in experiment [1] is Dual specificity protein kinase CLK3 (Homo sapiens) (UniProt P49761). The settings on record: at 1 µM.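 Note: each value is the mean inhibition of CLK3.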
Experiment [2] addresses Dual specificity tyrosine-phosphorylation-regulated kinase 1A (Homo sapiens) (UniProt Q13627). The following applies: at 0.1 µM.
The target is the same in experiment [3]. The following applies: at 1 µM.
The target in experiment [4] is Dual specificity tyrosine-phosphorylation-regulated kinase 1B (Homo sapiens) (UniProt Q9Y463). The settings on record: at 0.1 µM.
Dual specificity tyrosine-phosphorylation-regulated kinase 1B (Homo sapiens), sequence (Q9Y463 whole entry, looked up): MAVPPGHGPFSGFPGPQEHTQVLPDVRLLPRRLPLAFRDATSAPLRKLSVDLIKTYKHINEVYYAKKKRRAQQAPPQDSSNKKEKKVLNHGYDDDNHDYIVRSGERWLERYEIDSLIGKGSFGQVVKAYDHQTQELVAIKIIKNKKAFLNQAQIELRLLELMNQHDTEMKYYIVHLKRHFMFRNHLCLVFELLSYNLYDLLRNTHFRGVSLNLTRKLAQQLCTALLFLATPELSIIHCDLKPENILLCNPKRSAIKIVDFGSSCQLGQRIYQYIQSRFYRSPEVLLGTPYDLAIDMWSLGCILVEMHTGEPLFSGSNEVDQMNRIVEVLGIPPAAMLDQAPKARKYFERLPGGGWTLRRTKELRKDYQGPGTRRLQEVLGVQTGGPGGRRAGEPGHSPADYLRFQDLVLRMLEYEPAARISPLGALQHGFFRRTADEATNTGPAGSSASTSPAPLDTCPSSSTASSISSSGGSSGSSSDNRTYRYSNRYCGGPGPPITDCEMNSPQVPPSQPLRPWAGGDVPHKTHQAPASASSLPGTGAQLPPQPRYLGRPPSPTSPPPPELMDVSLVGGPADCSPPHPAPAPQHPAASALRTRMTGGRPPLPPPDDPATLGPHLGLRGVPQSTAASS
For experiment [5] the target is unchanged. The settings on record: at 1 µM.
Experiment [6] addresses T1, Dual specificity tyrosine-phosphorylation-regulated kinase 2 (Homo sapiens) (UniProt Q92630).
T1 sequence (whole entry): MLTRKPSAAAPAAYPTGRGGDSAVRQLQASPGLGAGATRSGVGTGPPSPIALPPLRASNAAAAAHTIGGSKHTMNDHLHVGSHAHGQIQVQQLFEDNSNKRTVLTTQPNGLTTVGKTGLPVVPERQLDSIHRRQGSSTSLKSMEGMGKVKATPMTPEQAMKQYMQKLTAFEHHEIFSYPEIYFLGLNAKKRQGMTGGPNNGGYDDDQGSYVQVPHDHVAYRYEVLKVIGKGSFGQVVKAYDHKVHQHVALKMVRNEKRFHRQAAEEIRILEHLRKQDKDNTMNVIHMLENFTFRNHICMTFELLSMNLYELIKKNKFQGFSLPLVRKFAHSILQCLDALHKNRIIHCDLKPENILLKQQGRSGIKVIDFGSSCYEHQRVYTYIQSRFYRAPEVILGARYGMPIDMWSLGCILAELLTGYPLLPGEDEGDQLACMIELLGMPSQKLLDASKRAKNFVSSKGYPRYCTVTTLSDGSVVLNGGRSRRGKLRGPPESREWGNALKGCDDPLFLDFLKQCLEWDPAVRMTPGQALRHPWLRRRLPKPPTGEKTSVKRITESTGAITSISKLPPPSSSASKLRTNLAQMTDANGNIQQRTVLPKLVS
The following applies: at 0.1 µM.

The target of experiment [7] is T1, Dual specificity tyrosine-phosphorylation-regulated kinase 2 (Homo sapiens). The following applies: at 1 µM.
For experiment [8], the target named is Glycogen synthase kinase-3 alpha (Homo sapiens) (UniProt P49840). The following applies: at 0.1 µM.
Glycogen synthase kinase-3 alpha (Homo sapiens), sequence (P49840 2-483 limits assumed): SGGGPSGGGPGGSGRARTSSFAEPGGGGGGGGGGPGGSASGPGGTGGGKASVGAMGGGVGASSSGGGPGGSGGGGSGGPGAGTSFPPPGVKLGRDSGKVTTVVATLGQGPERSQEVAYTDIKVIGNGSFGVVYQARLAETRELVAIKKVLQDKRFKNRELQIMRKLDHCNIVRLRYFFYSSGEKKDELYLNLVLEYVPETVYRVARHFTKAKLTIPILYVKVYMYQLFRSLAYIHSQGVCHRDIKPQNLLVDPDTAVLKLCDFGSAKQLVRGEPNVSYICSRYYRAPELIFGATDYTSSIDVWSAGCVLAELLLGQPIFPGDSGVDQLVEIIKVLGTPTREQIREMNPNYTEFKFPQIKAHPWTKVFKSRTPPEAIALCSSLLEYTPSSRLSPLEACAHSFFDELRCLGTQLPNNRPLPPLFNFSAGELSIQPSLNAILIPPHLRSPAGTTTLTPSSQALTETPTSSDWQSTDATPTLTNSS
Experiment [9] shares this target. The following applies: at 1 µM.
In experiment [10] the target is Glycogen synthase kinase-3 beta (Homo sapiens) (UniProt P49841). The following applies: at 0.1 µM.
Glycogen synthase kinase-3 beta (Homo sapiens), sequence (P49841 whole entry, looked up): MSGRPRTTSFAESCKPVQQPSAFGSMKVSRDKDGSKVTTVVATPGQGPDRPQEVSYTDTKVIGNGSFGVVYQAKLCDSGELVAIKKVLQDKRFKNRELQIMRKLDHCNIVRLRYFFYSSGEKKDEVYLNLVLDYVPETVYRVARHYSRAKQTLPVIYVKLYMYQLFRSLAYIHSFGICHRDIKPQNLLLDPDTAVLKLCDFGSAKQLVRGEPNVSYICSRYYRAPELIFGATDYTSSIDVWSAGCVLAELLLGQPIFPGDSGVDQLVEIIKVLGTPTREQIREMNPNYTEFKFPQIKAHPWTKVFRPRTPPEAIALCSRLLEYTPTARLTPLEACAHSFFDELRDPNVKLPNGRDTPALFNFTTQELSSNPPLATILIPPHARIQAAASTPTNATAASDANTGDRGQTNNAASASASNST
Experiment [11] has the same target. The following applies: at 1 µM.
The target in experiment [12] is Homeodomain-interacting protein kinase 1 (Homo sapiens) (UniProt Q86Z02). The following applies: at 0.1 µM.
Homeodomain-interacting protein kinase 1 (Homo sapiens), sequence (Q86Z02 whole entry, looked up): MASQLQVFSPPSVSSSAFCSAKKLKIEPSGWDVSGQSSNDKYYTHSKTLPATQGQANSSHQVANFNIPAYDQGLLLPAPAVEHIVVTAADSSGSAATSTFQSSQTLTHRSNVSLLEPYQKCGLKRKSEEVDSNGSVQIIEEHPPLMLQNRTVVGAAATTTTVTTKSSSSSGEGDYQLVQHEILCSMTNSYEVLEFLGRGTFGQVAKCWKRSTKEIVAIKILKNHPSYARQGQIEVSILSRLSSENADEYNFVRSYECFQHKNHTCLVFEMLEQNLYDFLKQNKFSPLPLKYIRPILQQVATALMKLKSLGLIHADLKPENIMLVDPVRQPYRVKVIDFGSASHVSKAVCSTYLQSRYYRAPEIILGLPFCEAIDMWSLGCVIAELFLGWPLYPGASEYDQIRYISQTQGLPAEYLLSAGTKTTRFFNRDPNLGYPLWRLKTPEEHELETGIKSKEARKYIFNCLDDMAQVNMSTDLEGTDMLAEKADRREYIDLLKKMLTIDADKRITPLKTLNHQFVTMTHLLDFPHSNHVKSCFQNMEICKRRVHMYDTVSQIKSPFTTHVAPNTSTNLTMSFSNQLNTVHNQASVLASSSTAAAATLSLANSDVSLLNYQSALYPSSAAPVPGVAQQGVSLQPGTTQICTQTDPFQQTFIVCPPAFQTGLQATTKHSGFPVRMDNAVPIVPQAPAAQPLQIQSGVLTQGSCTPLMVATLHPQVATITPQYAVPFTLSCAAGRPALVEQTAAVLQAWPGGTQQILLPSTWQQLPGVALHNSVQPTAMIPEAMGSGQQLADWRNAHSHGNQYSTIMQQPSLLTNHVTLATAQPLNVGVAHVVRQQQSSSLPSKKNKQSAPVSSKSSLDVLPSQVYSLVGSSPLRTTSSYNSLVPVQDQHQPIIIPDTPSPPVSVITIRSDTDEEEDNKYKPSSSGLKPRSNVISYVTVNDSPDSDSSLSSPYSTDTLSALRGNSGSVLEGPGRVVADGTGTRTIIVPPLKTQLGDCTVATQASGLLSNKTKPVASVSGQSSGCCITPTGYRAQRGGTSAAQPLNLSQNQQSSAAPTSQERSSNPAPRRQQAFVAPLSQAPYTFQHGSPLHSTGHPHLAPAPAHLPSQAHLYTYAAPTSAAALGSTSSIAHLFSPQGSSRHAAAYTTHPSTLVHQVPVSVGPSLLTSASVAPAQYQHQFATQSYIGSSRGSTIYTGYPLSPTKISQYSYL
Experiment [13] has the same target. The following applies: at 1 µM.
The target in experiment [14] is T2, Homeodomain-interacting protein kinase 4 (Homo sapiens) (UniProt Q8NE63).
T2 sequence (whole entry): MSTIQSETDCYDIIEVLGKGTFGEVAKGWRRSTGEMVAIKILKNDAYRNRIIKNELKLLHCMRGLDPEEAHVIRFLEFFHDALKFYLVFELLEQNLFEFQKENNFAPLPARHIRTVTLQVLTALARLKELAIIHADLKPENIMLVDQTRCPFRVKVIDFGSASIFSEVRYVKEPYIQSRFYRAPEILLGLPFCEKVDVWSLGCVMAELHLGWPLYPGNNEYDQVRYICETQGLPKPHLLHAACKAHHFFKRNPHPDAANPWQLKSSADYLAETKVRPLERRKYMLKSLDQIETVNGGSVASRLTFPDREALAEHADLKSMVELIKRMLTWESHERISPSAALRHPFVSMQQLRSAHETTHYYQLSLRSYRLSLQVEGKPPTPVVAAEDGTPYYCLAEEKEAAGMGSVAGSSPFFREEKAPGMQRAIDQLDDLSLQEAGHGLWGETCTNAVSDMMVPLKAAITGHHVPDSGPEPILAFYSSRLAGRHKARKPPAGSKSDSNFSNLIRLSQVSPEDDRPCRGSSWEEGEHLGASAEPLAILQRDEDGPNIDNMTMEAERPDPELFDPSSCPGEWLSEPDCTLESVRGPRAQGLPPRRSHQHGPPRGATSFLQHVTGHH
The following applies: at 0.1 µM.

Experiment [15] deals with T2, Homeodomain-interacting protein kinase 4 (Homo sapiens). The settings on record: at 1 µM.
Experiment [16] concerns the target Mitogen-activated protein kinase 9 (Homo sapiens) (UniProt P45984). The settings on record: at 0.1 µM.
The target is the same in experiment [17]. The settings on record: at 1 µM.
In experiment [18] the target is Mitogen-activated protein kinase 1 (Homo sapiens) (UniProt P28482). The following applies: at 0.1 µM.
Mitogen-activated protein kinase 1 (Homo sapiens), sequence (P28482 whole entry): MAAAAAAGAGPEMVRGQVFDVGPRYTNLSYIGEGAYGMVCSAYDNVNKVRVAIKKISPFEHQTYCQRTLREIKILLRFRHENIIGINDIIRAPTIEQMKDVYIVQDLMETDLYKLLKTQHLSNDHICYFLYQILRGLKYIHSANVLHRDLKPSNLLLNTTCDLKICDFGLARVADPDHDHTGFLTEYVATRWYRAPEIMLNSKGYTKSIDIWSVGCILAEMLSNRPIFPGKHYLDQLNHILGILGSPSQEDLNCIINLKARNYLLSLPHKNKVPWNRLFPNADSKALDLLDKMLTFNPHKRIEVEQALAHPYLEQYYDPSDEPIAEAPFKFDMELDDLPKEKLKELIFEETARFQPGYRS
Experiment [19] shares this target. The following applies: at 1 µM.
Experiment [20] deals with Mitogen-activated protein kinase 3 (Homo sapiens) (UniProt P27361). The settings on record: at 0.1 µM.
Mitogen-activated protein kinase 3 (Homo sapiens), sequence (P27361 whole entry): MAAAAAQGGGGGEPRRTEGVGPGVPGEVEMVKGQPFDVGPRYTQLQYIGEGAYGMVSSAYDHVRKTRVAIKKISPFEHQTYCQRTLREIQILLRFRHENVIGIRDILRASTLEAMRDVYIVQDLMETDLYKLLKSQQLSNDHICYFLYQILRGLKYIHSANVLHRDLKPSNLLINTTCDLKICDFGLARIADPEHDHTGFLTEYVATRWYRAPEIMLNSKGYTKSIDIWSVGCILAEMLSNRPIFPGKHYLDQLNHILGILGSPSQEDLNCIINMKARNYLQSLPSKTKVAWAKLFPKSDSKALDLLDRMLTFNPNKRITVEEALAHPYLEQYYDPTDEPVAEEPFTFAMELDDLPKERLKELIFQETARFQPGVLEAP

Dual specificity protein kinase CLK3 (Homo sapiens), sequence (P49761 whole entry, looked up): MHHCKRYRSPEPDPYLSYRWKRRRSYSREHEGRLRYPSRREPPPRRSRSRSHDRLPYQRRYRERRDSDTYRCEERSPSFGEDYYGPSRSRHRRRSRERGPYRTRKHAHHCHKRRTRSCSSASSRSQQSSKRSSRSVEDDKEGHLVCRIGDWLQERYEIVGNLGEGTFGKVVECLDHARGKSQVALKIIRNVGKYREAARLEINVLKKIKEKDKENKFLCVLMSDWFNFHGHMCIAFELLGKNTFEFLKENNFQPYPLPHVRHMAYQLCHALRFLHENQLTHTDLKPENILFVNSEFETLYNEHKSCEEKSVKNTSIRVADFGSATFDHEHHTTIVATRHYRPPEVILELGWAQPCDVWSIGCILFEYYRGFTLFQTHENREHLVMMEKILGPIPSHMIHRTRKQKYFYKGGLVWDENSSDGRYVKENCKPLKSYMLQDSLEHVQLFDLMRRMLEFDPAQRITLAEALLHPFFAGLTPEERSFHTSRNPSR
Mitogen-activated protein kinase 9 (Homo sapiens), sequence (P45984 whole entry, looked up): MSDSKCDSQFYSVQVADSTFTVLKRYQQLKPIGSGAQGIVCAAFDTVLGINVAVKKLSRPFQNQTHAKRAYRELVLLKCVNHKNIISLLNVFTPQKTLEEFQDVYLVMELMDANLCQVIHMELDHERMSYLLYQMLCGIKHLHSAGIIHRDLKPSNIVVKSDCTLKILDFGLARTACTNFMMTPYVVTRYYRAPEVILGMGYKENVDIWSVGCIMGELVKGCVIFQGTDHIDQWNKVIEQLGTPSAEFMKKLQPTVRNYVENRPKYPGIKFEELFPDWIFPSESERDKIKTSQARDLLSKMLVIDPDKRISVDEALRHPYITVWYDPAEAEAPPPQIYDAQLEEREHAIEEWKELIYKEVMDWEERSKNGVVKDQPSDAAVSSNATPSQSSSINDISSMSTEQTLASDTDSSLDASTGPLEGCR

With `CS(=O)(=O)CCNCc1cc(-c2cc3c(Nc4ccc(OCc5cccc(F)c5)c(Cl)c4)ncnc3s2)cs1`, the inhibition (commonly the change of the read-out against control, counted positive when it falls) in experiment [1] was 0.02%; in experiment [2] it was 2.31%; in experiment [3], 3.13%; in experiment [4], -1.81%; in experiment [5] it was -0.61%; in experiment [6] it was 3.75%. The inhibition is 8.37% in experiment [7]; 2.31% in [8]; 2.97% in experiment [9]; 1.53% in experiment [10]; 1.78% in [11]; -2.22% in experiment [12]. The inhibition in experiment [13] is -1.08%; in experiment [14] it was -0.67%; in [15] it was 1.29%; in experiment [16] it was 3.11%; in experiment [17], 7.13%; in [18] it was 5.61%. Also, the inhibition in experiment [19] is 7.79%; in experiment [20], 4.58%.

Regarding `C[C@@H](Oc1cc(-n2cnc3ccc(OC4CCN(C)CC4)cc32)sc1C(N)=O)c1ccccc1Cl`, the inhibition in experiment [1] was -2.38%; in [2] it was -0.72%; in [3], 0.72%; in [4], -4.55%; in [5] it was -3.42%; in [6], 2.47%. In addition, the inhibition in experiment [7] was 7.45%; in experiment [8], -1.18%; in experiment [9] it was -0.34%; in experiment [10], -1.76%; in [11], -0.12%; in experiment [12], -4.32%. Further, the inhibition in experiment [13] was 2.08%; in experiment [14], 3.54%; in experiment [15] it was 28.7%; in experiment [16], 1.24%; in experiment [17], 5.06%; in experiment [18] it was 5.74%. Moreover, the inhibition in [19] came to 6.64%; in [20], 3.11%.

`CCN(CC)Cc1ccc(Nc2nccc(-c3cnn4ncccc34)n2)cc1`: the inhibition came out at 5.2% in experiment [1]; 40% in [2]; 88% in experiment [3]; 43.6% in experiment [4]; 69.2% in experiment [5]; 5.06% in experiment [6]. Also, the inhibition in [7] was determined as 25.7%; in experiment [8], 24.4%; in experiment [9], 65.8%; in [10], 18%; in experiment [11], 62.3%; in experiment [12], 50.6%. In addition, the inhibition in experiment [13] worked out at 71.9%; in experiment [14], 18.1%; in experiment [15], 59%; in experiment [16] it was 6.18%; in experiment [17], 30.9%; in experiment [18] it was 6.89%. Further, the inhibition in [19] came to 15.8%.

`NC(=O)c1cc(-c2ccncc2)cc(-c2ccccc2)c1N`: the inhibition came to 2.34% in experiment [1]; 6.65% in experiment [2]; 29.2% in [3]; 3.05% in experiment [4]; 17.9% in [5]; 3.61% in experiment [6]. The inhibition is 4.25% in experiment [7]; 3.97% in experiment [8]; 12.7% in experiment [9]; 2.53% in [10]; 9.17% in experiment [11]; -1.44% in experiment [12]. The inhibition in experiment [13] is -0.02%; in [14] it was 1.54%; in experiment [15], 4.34%; in experiment [16] it was 5.97%; in [17], 6.49%; in experiment [18], 4%. Besides, the values for the inhibition in [19] and in experiment [20] were 6.15% and 3.98%, respectively.

Turning to `Cc1ccc(C(=O)NC2CCC2)cc1-c1ccc(C(=O)NCC2CC2)cc1`, the inhibition in [1] amounted to 1.28%; in experiment [2], 2.74%; in experiment [3] it was 5.39%; in experiment [4], 1.78%; in experiment [5] it was 2.49%; in experiment [6] it was 2.22%. Also, the inhibition in experiment [7] was 3.3%; in experiment [8], 1.01%; in experiment [9], 4.22%; in experiment [10], 0.28%; in experiment [11], 3.43%; in experiment [12], -0.93%. Further, the inhibition is 2.06% in experiment [13]; -0.06% in [14]; 1.07% in [15]; 2.74% in [16]; 3.35% in [17]; 0.32% in experiment [18]. Besides, the inhibition in experiment [19] is 3.11%; in experiment [20] it was 2.05%.

Turning to `O=C1Nc2ccccc2/C1=C/Nc1ccc(-n2cncn2)cc1`, the inhibition came to 1.52% in experiment [1]; 6.54% in experiment [2]; 14.3% in [3]; 3.43% in experiment [4]; 11.6% in experiment [5]; 3.46% in [6]. Further, the inhibition turned out to be 6.8% in experiment [7]; 17.3% in experiment [8]; 28.2% in [9]; 15.3% in experiment [10]; 25.4% in [11]; 2.9% in [12]. Moreover, the inhibition in experiment [13] came to 5.5%; in experiment [14] it was 0.86%; in [15], 3.17%; in [16], 5.47%; in [17] it was 12.1%; in [18], 6.04%. In addition, the inhibition in experiment [19] was 6.4%; in experiment [20], 93.3%.

For the compound `COc1cccc(-n2cnc3c(N/N=C/c4ccncc4)ncnc32)c1`, the inhibition in experiment [1] is -2.92%; in [2], -3.39%; in experiment [3] it was 2.17%; in experiment [4], -3.26%; in [5], -0.65%; in [6], 0.79%. Moreover, the inhibition is 2.96% in [7]; 3.64% in experiment [8]; 34.7% in experiment [9]; 3.02% in [10]; 32.4% in experiment [11]; -2.33% in [12]. Moreover, the inhibition in [13] was -0.32%; in [14], -0.66%; in [15] it was 3.74%; in experiment [16], -1.67%; in experiment [17] it was -0.57%; in [18], -1.43%. Moreover, the inhibition was -0.07% in experiment [19] and 0.83% in experiment [20].
